From PubChem BioAssay (NCATS)
Records with an inconclusive call do not appear. Where a call stands in place of a potency, no number is given. Activity calls are given as the source filed them. The call rests on the fitted dose curve; in most records, active means well fitted curve in the direction sought with a large enough effect; inconclusive means small, poorly fitted or top-dose-only effect, or another doubt; inactive means no such curve, though single readings can be large; an effect the other way counts as inactive or inconclusive.

Test system: not listed separately
Test: Validation screen for small molecules that induce genotoxicity in human embryonic kidney (HEK293T) cells expressing luciferase-tagged ELG1 (AID 493106)
Conditions: luminescence; series mostly up to 46.1 µM
Procedure, shortened: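 ELG1-luciferase reporter readout (ONE-Glo, 30 min, room temperature) after 16 hr compound treatment at 37 °C of HEK293T cells at 2,000 per well. Rising luminescence flags genotoxic stress.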

SMILES	Potency
CNc1ccc2oc(C[C@H]3O[C@@]4(CC[C@H]3C)O[C@H]([C@H](C)C(=O)c3ccc[nH]3)[C@H](C)C[C@H]4C)nc2c1C(=O)O	inactive
CN1CC[C@@]2(C)c3cc(OC(=O)Nc4ccccc4)ccc3N(C)[C@@H]12	inactive
COC(=O)N1CCN(C(=O)Cc2ccc(Cl)c(Cl)c2)C(CN2CCCC2)C1 (stereo unspecified)	inactive
C[C@H](N)Cc1cccc(C(F)(F)F)c1	inactive
CCCN1CCc2cccc3c2[C@H]1Cc1ccc(O)c(O)c1-3	inactive
CC(N)Cc1c[nH]c2ccc(O)cc12 (stereo unspecified)	inactive
CCOC(=O)c1ncn2c1[C@@H]1CCCN1C(=O)c1cc(OC)ccc1-2	inactive
CCN1C[C@@]2(COC)C3[C@@H](OC)C4[C@@H]1C3([C@@H]1C[C@]3(O)[C@H](OC(=O)c5ccccc5)[C@@H]1[C@]4(OC(C)=O)[C@@H](O)[C@@H]3OC)[C@H](OC)C[C@H]2O	inactive
C[N+](C)(C)CC#CCN1CCCC1=O	inactive
CCCN(CCC)[C@@H]1CCc2cccc(O)c2C1	inactive

Biological target: ATPase family AAA domain-containing protein 5 (Homo sapiens) (UniProt Q96QE3)
Sequence (Q96QE3 whole entry, looked up, the tested form may be a part): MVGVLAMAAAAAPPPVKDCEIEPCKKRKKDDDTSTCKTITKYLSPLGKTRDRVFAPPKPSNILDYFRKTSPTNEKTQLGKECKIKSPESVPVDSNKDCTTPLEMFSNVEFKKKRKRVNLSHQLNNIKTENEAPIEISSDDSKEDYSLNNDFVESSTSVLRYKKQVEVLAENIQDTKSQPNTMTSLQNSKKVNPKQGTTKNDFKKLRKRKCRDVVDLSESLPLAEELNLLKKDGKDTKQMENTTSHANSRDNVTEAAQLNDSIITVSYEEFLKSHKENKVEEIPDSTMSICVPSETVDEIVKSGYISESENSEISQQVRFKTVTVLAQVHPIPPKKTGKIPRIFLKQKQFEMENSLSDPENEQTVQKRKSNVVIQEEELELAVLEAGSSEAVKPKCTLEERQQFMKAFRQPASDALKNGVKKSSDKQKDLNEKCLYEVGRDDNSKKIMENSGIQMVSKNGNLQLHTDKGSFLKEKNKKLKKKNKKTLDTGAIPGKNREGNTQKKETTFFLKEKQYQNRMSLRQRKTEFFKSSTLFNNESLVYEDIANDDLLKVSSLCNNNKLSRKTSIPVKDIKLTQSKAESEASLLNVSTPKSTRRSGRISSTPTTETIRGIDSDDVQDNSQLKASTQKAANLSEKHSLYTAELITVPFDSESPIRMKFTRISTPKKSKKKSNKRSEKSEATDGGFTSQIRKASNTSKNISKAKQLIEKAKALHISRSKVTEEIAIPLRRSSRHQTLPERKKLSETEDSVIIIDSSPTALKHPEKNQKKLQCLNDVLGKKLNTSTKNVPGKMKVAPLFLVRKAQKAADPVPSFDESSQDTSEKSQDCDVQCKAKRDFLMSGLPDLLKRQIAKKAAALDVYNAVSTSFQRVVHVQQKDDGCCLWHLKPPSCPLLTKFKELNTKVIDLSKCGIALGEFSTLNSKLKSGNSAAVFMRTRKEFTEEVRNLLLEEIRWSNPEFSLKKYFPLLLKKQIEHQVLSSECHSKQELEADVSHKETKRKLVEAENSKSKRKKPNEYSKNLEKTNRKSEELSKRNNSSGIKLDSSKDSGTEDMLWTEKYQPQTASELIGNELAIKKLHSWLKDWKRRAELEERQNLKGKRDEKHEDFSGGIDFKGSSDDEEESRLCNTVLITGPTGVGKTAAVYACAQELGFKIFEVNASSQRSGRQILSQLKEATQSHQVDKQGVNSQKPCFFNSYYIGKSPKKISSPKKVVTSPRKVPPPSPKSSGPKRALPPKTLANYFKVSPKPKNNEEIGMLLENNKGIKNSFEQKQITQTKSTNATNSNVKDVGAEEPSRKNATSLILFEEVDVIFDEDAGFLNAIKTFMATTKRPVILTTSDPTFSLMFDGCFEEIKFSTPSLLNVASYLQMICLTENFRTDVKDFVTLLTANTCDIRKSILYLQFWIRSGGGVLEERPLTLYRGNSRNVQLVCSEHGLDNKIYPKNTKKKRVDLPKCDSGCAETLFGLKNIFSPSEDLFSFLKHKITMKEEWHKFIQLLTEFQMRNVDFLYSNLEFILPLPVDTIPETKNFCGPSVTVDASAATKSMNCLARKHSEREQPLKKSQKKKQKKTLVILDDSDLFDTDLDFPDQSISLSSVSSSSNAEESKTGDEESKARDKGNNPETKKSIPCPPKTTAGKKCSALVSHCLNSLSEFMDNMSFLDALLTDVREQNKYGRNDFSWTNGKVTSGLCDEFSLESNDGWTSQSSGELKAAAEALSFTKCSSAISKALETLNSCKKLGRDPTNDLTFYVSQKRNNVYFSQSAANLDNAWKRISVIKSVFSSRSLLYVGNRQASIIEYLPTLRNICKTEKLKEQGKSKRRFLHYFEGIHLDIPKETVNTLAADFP
Test: Validation screen for small molecules that inhibit ELG1-dependent DNA repair in human embryonic kidney (HEK293T) cells expressing luciferase-tagged ELG1 (AID 493107); further: nearly all actives have a fitted effect of over 70% in size; further: potency means the concentration at half of the fitted maximal effect
Conditions: HEK293T ELG1-luciferase level, luminescence, 5-fluorouridine co-treatment, 16 h; series mostly up to 46.1 µM
Procedure, shortened: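 Luciferase read-out, ONE-Glo, 30 min at room temperature, follows 16 h co-exposure at 37 C of compound and the DNA-damaging agent 5-fluorouridine. Cells: HEK293T with ELG1-luciferase fusion, 2,000 per well, DMSO as vehicle.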

SMILES	Potency
CNc1ccc2oc(C[C@H]3O[C@@]4(CC[C@H]3C)O[C@H]([C@H](C)C(=O)c3ccc[nH]3)[C@H](C)C[C@H]4C)nc2c1C(=O)O	13 µM (active)
CN1CC[C@@]2(C)c3cc(OC(=O)Nc4ccccc4)ccc3N(C)[C@@H]12	inactive
COC(=O)N1CCN(C(=O)Cc2ccc(Cl)c(Cl)c2)C(CN2CCCC2)C1 (stereo unspecified)	inactive
CCNC(=O)[C@H]1O[C@@H](n2cnc3c(N)ncnc32)[C@H](O)[C@@H]1O	inactive
C[C@H](N)Cc1cccc(C(F)(F)F)c1	inactive
CCCN1CCc2cccc3c2[C@H]1Cc1ccc(O)c(O)c1-3	inactive
CC(N)Cc1c[nH]c2ccc(O)cc12 (stereo unspecified)	inactive
CCOC(=O)c1ncn2c1[C@@H]1CCCN1C(=O)c1cc(OC)ccc1-2	inactive
CCN1C[C@@]2(COC)C3[C@@H](OC)C4[C@@H]1C3([C@@H]1C[C@]3(O)[C@H](OC(=O)c5ccccc5)[C@@H]1[C@]4(OC(C)=O)[C@@H](O)[C@@H]3OC)[C@H](OC)C[C@H]2O	inactive
C[N+](C)(C)CC#CCN1CCCC1=O	inactive
CCCN(CCC)[C@@H]1CCc2cccc(O)c2C1	inactive
